In PubChem BioAssay (NCATS):
Inconclusive results are not listed. Active and inactive are the calls of the source. Unless noted, calls follow the shape of the dose curve; as a rule, active = well fitted curve in either direction with a large enough effect (not every such curve was filed as active); inconclusive = small, poorly fitted or top-dose-only effect, or another doubt; inactive = flat fitted curve, though single readings scatter.

How the values were obtained:
[1] = target: Lysosomal acid glucosylceramidase (Homo sapiens) (UniProt P04062); test: Glucocerebrosidase-p2 (AID 348; in the data active = potency below about 10 µM; also: potency is read from the fitted curve at half-maximal effect); details: purified GBA, blue fluorogenic substrate, 40 min
Sequence of Lysosomal acid glucosylceramidase (Homo sapiens) (P04062 whole entry, looked up): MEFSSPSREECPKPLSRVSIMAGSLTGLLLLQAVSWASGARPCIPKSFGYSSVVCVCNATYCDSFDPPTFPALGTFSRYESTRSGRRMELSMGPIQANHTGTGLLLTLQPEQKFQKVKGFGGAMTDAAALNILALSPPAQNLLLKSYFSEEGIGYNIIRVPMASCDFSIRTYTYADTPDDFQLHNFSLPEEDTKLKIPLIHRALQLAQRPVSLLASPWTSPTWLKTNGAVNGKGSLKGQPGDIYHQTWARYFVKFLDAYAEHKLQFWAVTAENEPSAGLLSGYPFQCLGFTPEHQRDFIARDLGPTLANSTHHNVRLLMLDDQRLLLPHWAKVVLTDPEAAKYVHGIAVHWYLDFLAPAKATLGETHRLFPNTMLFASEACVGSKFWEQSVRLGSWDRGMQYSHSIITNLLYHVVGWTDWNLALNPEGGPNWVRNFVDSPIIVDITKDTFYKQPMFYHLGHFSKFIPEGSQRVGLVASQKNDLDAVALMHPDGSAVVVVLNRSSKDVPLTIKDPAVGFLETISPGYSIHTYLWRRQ
How it was run: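 Compounds titrated from 0.6 nM upwards against 0.2 nM enzyme in pH 5.9 citric acid/KH2PO4, taurocholate, tween-20; blue fluorogenic substrate 80 uM, 40 min room temperature, stopped and read Ex 365/Em 440 for AC50.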

[2] = AP1 Signaling Pathway (AID 357); details: ME-180 AP-1-bla reporter, EGF-induced, beta-lactamase ratio, 5 h; at 7.69 µM (top of the series) unless noted; also: % is scaled to controls: 0 for no effect and ±100 for the full control effect
How it was run: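 Modulation of EGF-driven AP-1 transcription was assessed with a beta-lactamase reporter in ME-180 cells. Compound and EC50 EGF were co-incubated 5 hours at 37 °C before 2.5-hour CCF4 loading at room temperature and dual-emission reading.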

[3] = target: Cytochrome P450 1A2 (Homo sapiens) (UniProt P05177); test: p450-cyp1a2 (AID 410; calls by dose curve; also: potency is read from the fitted curve at half-maximal effect;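 as to activity change, negative = inhibition: -100% = full effect of reference inhibitor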); details: recombinant CYP1A2, luciferin-ME demethylation, luminescence; series mostly up to 57 µM
Sequence of Cytochrome P450 1A2 (Homo sapiens) (P05177 whole entry, looked up): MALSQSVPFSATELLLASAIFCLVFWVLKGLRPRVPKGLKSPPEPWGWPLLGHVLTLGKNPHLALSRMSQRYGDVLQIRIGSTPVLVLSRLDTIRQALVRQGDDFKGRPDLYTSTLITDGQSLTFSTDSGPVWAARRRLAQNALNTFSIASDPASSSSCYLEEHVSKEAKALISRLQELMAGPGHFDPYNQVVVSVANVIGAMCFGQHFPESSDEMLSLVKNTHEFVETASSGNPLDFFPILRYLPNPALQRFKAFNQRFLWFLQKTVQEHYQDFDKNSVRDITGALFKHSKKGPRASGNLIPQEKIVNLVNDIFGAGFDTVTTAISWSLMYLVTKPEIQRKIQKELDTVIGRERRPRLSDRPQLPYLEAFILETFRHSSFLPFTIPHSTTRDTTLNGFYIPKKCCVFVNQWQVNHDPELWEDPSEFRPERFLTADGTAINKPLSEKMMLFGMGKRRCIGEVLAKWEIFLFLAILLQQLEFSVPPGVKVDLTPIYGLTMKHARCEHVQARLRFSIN
How it was run: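 20nM CYP1A2 with 100uM Luciferin-ME (at Km) in 100mM KPO4; compound preincubated 10 min, NADPH regeneration added, 60 min at room temperature. Luciferin quantified by luminescence after detection reagent; normalized to 57 uM furafylline.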

[4] = NFAT Signaling Pathway (AID 444); details: Jurkat NFAT-bla M1, carbachol, beta-lactamase ratio, 5 h; at 7.69 µM (top of the series) unless noted;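 also: carbachol stimulus at about its EC50 of 1 µM final; % is scaled to controls: 0 for no effect and ±100 for the full control effect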
How it was run: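 Read-out: CCF4 FRET ratio (460 nm/530 nm) after 1 h RT dye loading, used for %activity and AC50 from titration series. Cells: Jurkat NFAT-β-lactamase/M1 line, treated with compound plus 1 uM carbachol for 5 h, 37 °C.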

[5] = Stat Signaling Pathway (AID 446); details: ME-180 SIE beta-lactamase reporter, IL-6 stimulated, 5 h; at 7.69 µM (top of the series) unless noted;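 also: ME-180 cervical cancer cells given 40 pM IL-6 alongside compound; SIE-controlled beta-lactamase reporter measured as 460/530 nm FRET emission ratio; % is scaled to controls: 0 for no effect and ±100 for the full control effect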
How it was run: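 Reporter line: ME-180 cervical carcinoma, SIE-beta-lactamase. Treatment: compound with 40 pM IL-6, 5 hrs, 37 C, in low-serum OPTI-MEM with 10 mM HEPES pH 7.3. Detection: 460/530 nm fluorescence.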

[6] = target: Glucocorticoid receptor (Homo sapiens) (UniProt P04150); test: GR-EFC Redistribution (AID 451; calls by dose curve; also: potency is read from the fitted curve at half-maximal effect); details: CHO-K1 GR-EFC translocation, beta-gal luminescence, 2 h
Sequence of Glucocorticoid receptor (Homo sapiens) (P04150 whole entry, looked up, the tested form may be a part): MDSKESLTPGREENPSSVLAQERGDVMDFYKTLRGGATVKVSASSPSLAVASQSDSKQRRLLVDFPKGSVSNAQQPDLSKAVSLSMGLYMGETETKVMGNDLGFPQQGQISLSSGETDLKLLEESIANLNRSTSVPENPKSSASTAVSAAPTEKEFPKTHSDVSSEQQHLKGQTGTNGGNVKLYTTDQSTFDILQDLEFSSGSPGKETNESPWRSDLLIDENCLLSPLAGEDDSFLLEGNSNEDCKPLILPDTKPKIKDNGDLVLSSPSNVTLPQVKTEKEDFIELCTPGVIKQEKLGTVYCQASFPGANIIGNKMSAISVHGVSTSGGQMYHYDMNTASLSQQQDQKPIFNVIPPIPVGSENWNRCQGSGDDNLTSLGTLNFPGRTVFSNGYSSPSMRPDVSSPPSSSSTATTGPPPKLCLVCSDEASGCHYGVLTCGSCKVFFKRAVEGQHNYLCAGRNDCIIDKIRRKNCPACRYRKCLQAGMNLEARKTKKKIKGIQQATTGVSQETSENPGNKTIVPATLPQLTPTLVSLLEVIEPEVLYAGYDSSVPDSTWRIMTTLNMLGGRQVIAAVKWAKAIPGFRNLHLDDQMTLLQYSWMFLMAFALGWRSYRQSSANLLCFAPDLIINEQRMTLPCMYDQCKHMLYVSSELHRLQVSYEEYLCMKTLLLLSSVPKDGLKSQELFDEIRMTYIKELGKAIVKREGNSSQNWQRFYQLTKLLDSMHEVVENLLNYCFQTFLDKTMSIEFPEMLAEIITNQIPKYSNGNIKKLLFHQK
How it was run: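 Translocation of GR-ED fusion to nuclear EA restores b-gal, read by luminescence after 1 h room-temperature detection. Engineered CHO-K1 biosensor cells, 1,000/well, exposed 2 h at 37 C to titrations up to 46 uM final.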

[7] = target: Mitogen-activated protein kinase 10 (Mus musculus) (UniProt Q61831); test: JNK3 AlphaScreen Assay (AID 530); details: JNK3 lysate, c-Jun phosphorylation; series mostly up to 57.1 µM;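 also: kinase came from lysate of stimulated human HepG2 cells; signal reports phosphorylation of biotinylated GST-cJun 1-79 at Ser73 with 10 µM ATP; % is scaled to controls: 0 for no effect and ±100 for the full control effect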
How it was run: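 Compound titrations were preincubated 15 minutes at room temperature with substrate, antibody and pre-activated JNK3-containing HepG2 lysate. Reactions were started with 10 uM ATP and stopped with EDTA-containing bead buffer for AlphaScreen detection.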

[8] = target: 3',5'-cyclic-AMP phosphodiesterase 4B (Homo sapiens) (UniProt Q07343); test: qHTS Assay for Inhibitors of PDE-IV (AID 607; active = well fitted activation curve with a large enough effect in the main read-out, with a control signal flat, not every such curve was filed as active; also: % of control where 0% means no effect); details: HEK293 ACTOne CNG channel cells, membrane potential fluorescence; series mostly up to 22.9 µM
Sequence of 3',5'-cyclic-AMP phosphodiesterase 4B (Homo sapiens) (Q07343 whole entry, looked up): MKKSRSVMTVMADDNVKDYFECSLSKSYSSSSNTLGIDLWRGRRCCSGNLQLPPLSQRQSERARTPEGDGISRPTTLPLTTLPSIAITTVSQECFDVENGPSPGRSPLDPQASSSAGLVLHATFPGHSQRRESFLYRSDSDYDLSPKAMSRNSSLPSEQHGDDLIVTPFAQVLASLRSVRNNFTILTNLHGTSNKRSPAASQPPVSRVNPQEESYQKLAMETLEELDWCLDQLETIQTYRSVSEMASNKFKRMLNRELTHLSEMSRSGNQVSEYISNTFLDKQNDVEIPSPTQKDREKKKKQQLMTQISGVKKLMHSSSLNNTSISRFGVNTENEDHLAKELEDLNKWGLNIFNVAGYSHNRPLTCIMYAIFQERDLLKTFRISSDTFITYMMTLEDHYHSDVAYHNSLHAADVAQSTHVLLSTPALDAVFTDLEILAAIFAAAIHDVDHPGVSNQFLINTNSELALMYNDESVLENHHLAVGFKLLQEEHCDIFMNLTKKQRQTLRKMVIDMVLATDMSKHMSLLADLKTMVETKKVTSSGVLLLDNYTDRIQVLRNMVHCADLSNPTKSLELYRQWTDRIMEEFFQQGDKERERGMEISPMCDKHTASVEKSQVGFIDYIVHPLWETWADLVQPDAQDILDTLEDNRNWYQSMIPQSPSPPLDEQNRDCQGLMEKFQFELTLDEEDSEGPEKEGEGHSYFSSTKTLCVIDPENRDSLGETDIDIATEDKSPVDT
How it was run: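 Cell-based read-out of cAMP via a modified cyclic nucleotide-gated channel and membrane potential dye (535/590 nm) in HEK293 cells expressing PDE4 endogenously. Compounds tested up to 22.9 uM final; 100 uM RO 20-1724 reference.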

[9] = target: Cytochrome P450 3A4 (Homo sapiens) (UniProt P08684); test: qHTS Assay for Activators of Cytochrome P450 3A4 (AID 885; active = well fitted curve in the direction sought with a large enough effect; an effect the other way counts as inactive or inconclusive; also: nearly all actives have a fitted effect of over 65% in size; also: potency is read from the fitted curve at half-maximal effect); details: recombinant CYP3A4, Luciferin-PPXE luminescence, 60 min; series mostly up to 57.1 µM
Sequence of Cytochrome P450 3A4 (Homo sapiens) (P08684 whole entry, looked up): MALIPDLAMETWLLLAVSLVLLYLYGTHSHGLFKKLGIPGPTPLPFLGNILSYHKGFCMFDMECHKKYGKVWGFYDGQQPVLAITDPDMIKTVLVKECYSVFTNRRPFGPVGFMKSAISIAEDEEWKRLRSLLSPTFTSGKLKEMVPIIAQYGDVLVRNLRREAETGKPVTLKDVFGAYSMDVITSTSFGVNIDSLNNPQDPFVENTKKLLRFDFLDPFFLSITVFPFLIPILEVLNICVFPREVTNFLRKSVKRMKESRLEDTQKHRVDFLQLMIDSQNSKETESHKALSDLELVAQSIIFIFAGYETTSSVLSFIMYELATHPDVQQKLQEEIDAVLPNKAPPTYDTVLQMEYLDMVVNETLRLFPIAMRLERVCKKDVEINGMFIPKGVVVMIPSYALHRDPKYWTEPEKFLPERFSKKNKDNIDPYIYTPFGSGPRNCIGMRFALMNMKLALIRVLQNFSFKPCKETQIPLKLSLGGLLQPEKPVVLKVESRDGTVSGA
How it was run: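 Signal was normalized against complete inhibition by 57 uM ketoconazole. The reaction used 20nM CYP3A4 with 25uM Luciferin-PPXE, 10-min compound preincubation and a 60-min NADPH-supported step at RT.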

[10] = qHTS Assay for Lipid Storage Modulators (AID 1519; calls by dose curve); details: Drosophila S3 cells, BODIPY lipid droplet/cell ratio, laser cytometry, cells loaded with oleic acid; for activity change, negative = inhibition: at 57.5 µM (top of the series)
How it was run: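 Cells seeded at 5,000 per well were treated with compounds over a concentration series and loaded with oleic acid (400 uM, as added). Lipid droplet fluorescence (488 nm excitation, 500-530 nm channel) was read by laser-scanning cytometry and normalized to 20 uM Triacsin C.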

[11] = Primary qHTS for small molecule stabilizers of the endoplasmic reticulum resident proteome: Secreted ER Calcium Modulated Protein (SERCaMP) assay (AID 1508630; active = well fitted curve in the direction sought with a large enough effect; an effect the other way counts as inactive or inconclusive; also: % is scaled to controls: 0 for no effect and ±100 for the full control effect); details: SH-SY5Y GLuc-SERCaMP (Gaussia luciferase released on ER calcium loss) secretion, thapsigargin, luminescence; series mostly up to 38.4 µM
How it was run: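 GLuc-SERCaMP-expressing SH-SY5Y cells, pretreated 16 h with compound, are challenged with thapsigargin to empty ER calcium stores; after 4 h, coelenterazine is added directly to the medium and luminescence is imaged.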

[12] = target: Cytochrome P450 3A4 (Homo sapiens) (UniProt P08684); test: qHTS Assay for Inhibitors and Substrates of Cytochrome P450 3A4 (AID 884; active = well fitted curve in the direction sought with a large enough effect; an effect the other way counts as inactive or inconclusive; also: nearly all actives have a fitted effect of over 50% in size; also: potency is read from the fitted curve at half-maximal effect); details: recombinant CYP3A4, Luciferin-PPXE luminescence; series mostly up to 57.1 µM
How it was run: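 20 nM human CYP3A4 with 25 uM Luciferin-PPXE (at KM) in 200 mM KPO4, preincubated 10 min with compound; NADPH regeneration started a 60 min RT reaction. Luciferin detected by luminescence, normalized to 57 uM ketoconazole as full inhibition.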

[13] = target: Cytochrome P450 2D6 (Homo sapiens) (UniProt P10635); test: qHTS Assay for Inhibitors and Substrates of Cytochrome P450 2D6 (AID 891; active = well fitted curve in the direction sought with a large enough effect; an effect the other way counts as inactive or inconclusive; also: potency is read from the fitted curve at half-maximal effect; nearly all actives have a fitted effect of over 60% in size); details: recombinant CYP2D6, luciferin-ME EGE luminescence; series mostly up to 57.1 µM
Sequence of Cytochrome P450 2D6 (Homo sapiens) (P10635 whole entry, looked up): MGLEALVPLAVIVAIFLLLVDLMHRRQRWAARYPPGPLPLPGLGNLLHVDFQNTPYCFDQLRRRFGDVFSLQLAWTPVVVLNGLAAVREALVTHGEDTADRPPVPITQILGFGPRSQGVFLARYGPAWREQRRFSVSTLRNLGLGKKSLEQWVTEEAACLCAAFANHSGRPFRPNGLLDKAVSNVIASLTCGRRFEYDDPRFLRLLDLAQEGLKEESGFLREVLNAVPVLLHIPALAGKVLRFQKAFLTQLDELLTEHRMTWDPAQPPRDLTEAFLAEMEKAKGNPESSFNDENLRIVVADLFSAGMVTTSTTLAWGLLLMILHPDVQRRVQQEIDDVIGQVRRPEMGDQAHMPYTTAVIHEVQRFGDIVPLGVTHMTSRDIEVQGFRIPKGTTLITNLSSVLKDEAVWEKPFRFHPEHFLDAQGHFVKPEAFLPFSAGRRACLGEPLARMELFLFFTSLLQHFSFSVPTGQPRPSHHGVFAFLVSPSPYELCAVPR
How it was run: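 Human CYP2D6 (5 nM) with 30 uM Luciferin-ME EGE (at Km) in 100 mM KPO4, compound preincubated 10 min, then NADPH regeneration system for 60 min at room temperature. Luciferin read by luminescence; normalized to 1.43 uM quinidine.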

[14] = qHTS Assay for Identification of Small Molecule Agonists for Hypoxia Response Element Signaling Pathway (AID 914; active = well fitted activation curve with a large enough effect in the signal ratio, with a control signal flat, not every such curve was filed as active; the % refers to the signal ratio; also: % of control where 0% means no effect); details: ME-180 (cervical carcinoma) HRE-bla reporter, beta-lactamase ratio, CoCl2, 17 h; activation: stronger effect = higher value
How it was run: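 Read-out: CCF4 FRET ratio of 460nm to 530nm emission (excitation 405nm) after 2.5 hours at room temperature, taken from HRE-bla ME-180 cells that had been exposed to compound and EC50 CoCl2 for 17 hours.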

[15] = target: Cytochrome P450 2C19 (Homo sapiens) (UniProt P33261); test: qHTS Assay for Inhibitors and Substrates of Cytochrome P450 2C19 (AID 899; active = well fitted curve in the direction sought with a large enough effect; an effect the other way counts as inactive or inconclusive; also: potency is read from the fitted curve at half-maximal effect; nearly all actives have a fitted effect of over 60% in size); details: recombinant CYP2C19, luciferin-H EGE luminescence; series mostly up to 57.1 µM
Sequence of Cytochrome P450 2C19 (Homo sapiens) (P33261 whole entry, looked up): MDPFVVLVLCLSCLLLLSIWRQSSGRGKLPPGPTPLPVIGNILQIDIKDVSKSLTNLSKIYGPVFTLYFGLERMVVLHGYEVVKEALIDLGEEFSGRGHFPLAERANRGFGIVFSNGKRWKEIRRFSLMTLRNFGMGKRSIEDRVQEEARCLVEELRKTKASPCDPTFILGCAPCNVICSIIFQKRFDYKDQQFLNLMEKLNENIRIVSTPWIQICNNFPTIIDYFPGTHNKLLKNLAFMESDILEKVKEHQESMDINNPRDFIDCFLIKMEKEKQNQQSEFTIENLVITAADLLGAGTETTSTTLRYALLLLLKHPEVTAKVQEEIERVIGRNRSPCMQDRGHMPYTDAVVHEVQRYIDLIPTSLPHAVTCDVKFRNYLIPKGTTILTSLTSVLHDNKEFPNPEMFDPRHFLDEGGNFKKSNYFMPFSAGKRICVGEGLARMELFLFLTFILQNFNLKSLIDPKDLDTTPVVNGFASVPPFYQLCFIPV
How it was run: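 5nM enzyme + 10uM Luciferin-H EGE (=KM), 50mM KPO4; cpd pin-transferred, 10 min 37C; NADPH regen, 60 min 37C; stopped w/ luciferin detection reagent, 20 min; luminescence. Normalized to 57uM ketoconazole (AC100).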

[16] = measured here: cell count channel max response
[17] = measured here: lipid channel max response

| Compound | Potency [1] | activity change, negative = inhibition [2] | Potency [3] | activity change, negative = inhibition [4] | activity, negative = inhibition [5] | Potency [6] | outcome [7] | Potency [8] | Potency [9] | activity change, negative = inhibition [10] | max response [10, 16] [%] | max response [10, 17] [%] | Potency [11] | Potency [12] | Potency [13] | activation [14] | Potency [15] |
| --- | --- | --- | --- | --- | --- | --- | --- | --- | --- | --- | --- | --- | --- | --- | --- | --- | --- |
| O=C(c1cnccn1)N1CCC[C@@]2(CCN(c3ncccn3)C2)C1 | > 11.4 µM (inactive) | -3.69% (inactive) | inactive | 7.98% (inactive) | -3.83% (inactive) | > 46 µM (inactive) | inactive | inactive | inactive | 5.72% (inactive) | 9.64 | 19.5 | inactive | – | – | – | – |
| Cc1noc(C)c1C(=O)N1CCC[C@@]2(CCN(C(=O)Nc3cccc(F)c3)C2)C1 | > 11.4 µM (inactive) | -2.75% (inactive) | inactive | 9.58% (inactive) | 8.15% (inactive) | > 46 µM (inactive) | inactive | inactive | inactive | 3.82% (inactive) | 8.32 | 13.6 | inactive | 5.01 µM (active) | – | – | – |
| CC(C)NC(=O)N1CC[C@@]2(CCCN(C(=O)c3csnn3)C2)C1 | > 11.4 µM (inactive) | 8.93% (inactive) | inactive | 20.3% (inactive) | 10.6% (inactive) | > 46 µM (inactive) | inactive | inactive | inactive | -0.319% (inactive) | 4.92 | 7.3 | inactive | – | – | – | – |
| COCC(=O)N1CCC2(CC1)CN(C(c1ccccc1)c1ccccc1)C2 | > 11.4 µM (inactive) | 3.82% (inactive) | inactive | 11.6% (inactive) | -8.6% (inactive) | > 46 µM (inactive) | inactive | inactive | 25.1 µM (active) | 2.84% (inactive) | -11.5 | -6.58 | inactive | inactive | 2.51 µM (active) | – | – |
| O=C(Oc1ccccc1)N1CCC2(CC1)CCN(c1ncccn1)CC2 | > 11.4 µM (inactive) | 3.96% (inactive) | inactive | -8.96% (inactive) | -1.88% (inactive) | > 46 µM (inactive) | inactive | inactive | 6.31 µM (active) | 2.83% (inactive) | -3.54 | 1.32 | inactive | inactive | – | 2.8% (inactive) | – |
| COCC(=O)N1CCC2(CC1)CCN(C(c1ccccc1)c1ccccc1)CC2 | > 11.4 µM (inactive) | -2.73% (inactive) | inactive | -16.3% (inactive) | 1.17% (inactive) | > 46 µM (inactive) | inactive | inactive | 25.1 µM (active) | 1.77% (inactive) | 1.52 | 5.9 | inactive | inactive | – | – | – |
| CC(C)NC(=O)N1CCC2(CC1)CCN(C(=O)c1ccncc1)CC2 | > 11.4 µM (inactive) | -7.19% (inactive) | inactive | 1.59% (inactive) | -8.96% (inactive) | > 46 µM (inactive) | inactive | inactive | inactive | -0.818% (inactive) | 9.1 | 9.91 | inactive | – | – | – | – |
| O=C(c1cnccn1)N1CCC[C@@]2(CCN(c3ccccc3)C2)C1 | > 11.4 µM (inactive) | -15.8% (inactive) | 15.8 µM (active) | -3.48% (inactive) | -3.78% (inactive) | > 46 µM (inactive) | inactive | inactive | inactive | -0.338% (inactive) | 17 | 18.8 | inactive | 7.94 µM (active) | – | – | – |
| O=C(Nc1cccc(F)c1)N1CC[C@@]2(CCCN(C(=O)c3cccc(F)c3)C2)C1 | > 11.4 µM (inactive) | -6.61% (inactive) | 12.6 µM (active) | 16.9% (inactive) | -1.65% (inactive) | > 46 µM (inactive) | inactive | inactive | inactive | 6.49% (inactive) | 12.4 | 22.3 | inactive | – | – | – | – |
| COc1ccccc1CN1CC[C@@]2(CCCN(S(C)(=O)=O)C2)C1 | > 11.4 µM (inactive) | 1.48% (inactive) | inactive | -16.9% (inactive) | 5.92% (inactive) | > 46 µM (inactive) | inactive | inactive | inactive | 4.56% (inactive) | 7.77 | 13.7 | inactive | – | – | – | – |
| CS(=O)(=O)N1CCC[C@@]2(CCN(c3ccccc3)C2)C1 | > 11.4 µM (inactive) | -11.3% (inactive) | 31.6 µM (active) | -3.01% (inactive) | -2.15% (inactive) | > 46 µM (inactive) | inactive | inactive | inactive | -16.2% (inactive) | 2 | -14 | inactive | – | – | – | 3.16 µM (active) |
| O=C(c1csnn1)N1CCC2(CC1)CN(C(c1ccccc1)c1ccccc1)C2 | > 11.4 µM (inactive) | 3.92% (inactive) | inactive | -2.37% (inactive) | -0.642% (inactive) | > 46 µM (inactive) | inactive | inactive | 10 µM (active) | 3.78% (inactive) | 18.7 | 24.2 | inactive | – | – | – | – |
